Results filed as inconclusive are left out. Activity calls are given as the source filed them. How the source made its calls, unless noted: active means hit-call score of the fitted dose curve at least 0.9, where 1 is the maximum; inactive means score below 0.9.
Assays:
[1] = ATG_NFI_CIS: Attagene CIS-FACTORIAL HepG2 Assay for human Nuclear Factor I (NFI) (AID 2282989); conditions: HepG2 cis-regulatory reporter, NFI response element transcription; actives raise or lower the signal
Method in brief: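 Read-out: reporter mRNA via RT-PCR plus capillary electrophoresis with fluorescence detection. Transiently transfected HepG2 (endogenous TF activity on cis promoters), 24 h compound exposure; gain or loss of signal fitted against DMSO.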

[2] = biological target: Myc proto-oncogene protein (Homo sapiens) (UniProt P01106); test: ATG_Myc_CIS: Attagene CIS-FACTORIAL HepG2 Assay for human Myelocytomatosis (Myc) Proto-Oncogene Transcription Factor (AID 2282990); conditions: HepG2, Attagene cis-reporter transcription factor activity; actives raise or lower the signal
Method in brief: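 Multiplexed cis-reporter transcription in HepG2 cells after 24 h chemical treatment. Reporter mRNA measured by RT-PCR and capillary electrophoresis fluorescence; activity fitted bidirectionally against DMSO control.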

[3] = ATG_NRF2_ARE_CIS: Attagene CIS-FACTORIAL HepG2 Assay for human Nuclear Factor Erythroid 2 Related Factor 2 (NFR2) response to Antioxidant Response Elements (ARE) (AID 2282992); conditions: HepG2 Attagene ARE/NRF2 reporter, transcription factor activity; actives raise or lower the signal
Method in brief: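 Endogenous transcription factor activity read out as reporter transcript levels (RT-PCR plus capillary electrophoresis, fluorescence) in transiently transfected HepG2 cells. Measured at 24 h after dosing; gain or loss of signal fitted versus DMSO.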

[4] = ATG_Oct_MLP_CIS: Attagene CIS-FACTORIAL HepG2 Assay for human Octamer-Binding Transcription Factor (Oct) (AID 2282993); conditions: HepG2 Attagene cis-factorial Oct reporter, mRNA; actives raise or lower the signal
Method in brief: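 Read-out: reporter mRNA via RT-PCR plus capillary electrophoresis of 6-FAM-labelled fragments. Transiently transfected HepG2, 24 h exposure, endogenous TF activity on cis elements. Gain or loss of signal fitted relative to DMSO.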

[5] = biological target: Cellular tumor antigen p53 (Homo sapiens) (UniProt P04637); test: ATG_p53_CIS: Attagene CIS-FACTORIAL HepG2 Assay for human p53 Transcription Factor (AID 2282994); conditions: HepG2 p53 cis-element reporter, Attagene mRNA; actives raise or lower the signal
Method in brief: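 Endogenous p53 activity read in transiently transfected HepG2 from a cis-element-driven reporter transcript after 24 h exposure. RNA reverse-transcribed, PCR-amplified, fluorescently labelled and sized by capillary electrophoresis; gain or loss fitted against DMSO baseline.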

[6] = BSK_3C_TissueFactor: BioMAP Diversity Plus: 3C Assay for Tissue Factor Biomarker Activity (AID 2282997); conditions: BioMAP 3C HUVEC, tissue factor biomarker readout; actives raise or lower the signal
Method in brief: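 Tissue Factor measured by ELISA, 24 h after treatment of primary HUVEC in the BioMAP 3C setting.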

[7] = BSK_3C_uPAR: BioMAP Diversity Plus: 3C Assay for Urokinase-type plasminogen activator receptor (uPAR) Biomarker Activity (AID 2282998); conditions: BioMAP 3C HUVEC, uPAR biomarker ELISA; actives raise or lower the signal
Method in brief: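 HUVEC primary cells; 24 h post-dose; uPAR by ELISA; gain or loss of signal fitted bidirectionally vs DMSO baseline.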

[8] = BSK_3C_VCAM1: BioMAP Diversity Plus: 3C Assay for Vascular cell adhesion molecule 1 (VCAM1) Biomarker Activity (AID 2282999); conditions: BioMAP 3C HUVEC, VCAM1 ELISA, cytokine-stimulated; actives raise or lower the signal
Method in brief: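 Vascular primary endothelium (human umbilical vein) was exposed to chemicals and assayed 24 h later. VCAM-1 levels came from ELISA, with DMSO serving as baseline for bidirectional fitting.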

[9] = BSK_4H_Eotaxin3: BioMAP Diversity Plus: 4H Assay for Eotaxin 3 Biomarker Activity (AID 2283000); conditions: primary human endothelial cells (HUVEC); actives raise or lower the signal;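 further: CCL26 protein level quantified by ELISA in parallel with SRB cytotoxicity check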
Method in brief: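 Eotaxin-3 (CCL26) levels were measured by ELISA in HUVEC primary cultures 24 h post-dosing. Gain or loss of signal was fitted in both directions, with DMSO serving as baseline and negative control.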

[10] = biological target: human Peroxisome Proliferator-activated Receptor alpha (PPARa), PPARA (gene 5465) (UniProt Q07869); test: ATG_PPARa_TRANS: Attagene TRANS-FACTORIAL HepG2 Assay for human Peroxisome Proliferator-activated Receptor alpha (PPARa) (AID 2283001; active means hit-call score of the fitted dose curve at least 0.9, where 1 is the maximum)
Method in brief: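 Exposure: 24 h, transiently transfected HepG2 cells. Endpoint: GAL4-UAS reporter mRNA, RT-PCR with capillary electrophoresis fluorescence. Baseline: DMSO; increases fitted.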

[11] = read-out: Intercellular Adhesion Molecule 1 (ICAM1), ICAM1 (gene 3383); test: BSK_3C_ICAM1: BioMAP Diversity Plus: 3C Assay for Intercellular Adhesion Molecule 1 (ICAM1) Biomarker Activity (AID 2283003); conditions: primary human endothelial cells (HUVEC); actives raise or lower the signal
Method in brief: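 ELISA read-out of ICAM-1; HUVEC (primary human), 3C system, 24 h post-dosing; bidirectional fit vs DMSO baseline.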

[12] = BSK_3C_Proliferation: Cell Proliferation Assessment in the BioMAP Diversity Plus: 3C Assay (AID 2283006); conditions: primary human endothelial cells (HUVEC);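 on AC50: potency may reflect either rise or fall in cell number versus DMSO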
Method in brief: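 HUVEC, sub-confluent; 48 h chemical exposure; 10% TCA fix, 0.1% SRB stain, A560 total protein. Gain or loss of signal fitted both directions vs DMSO control.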

[13] = biological target: Peroxisome proliferator-activated receptor gamma (Homo sapiens) (UniProt P37231); test: ATG_PPARg_TRANS: Attagene TRANS-FACTORIAL HepG2 Assay for human Peroxisome Proliferator-activated Receptor-gamma (PPARg) (AID 2283007; active means hit-call score of the fitted dose curve at least 0.9, where 1 is the maximum)
Method in brief: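 Human hepatoma HepG2, transient MRTU transfection, 24 h treatment. mRNA reporter signal by RT-PCR plus capillary electrophoresis, fluorescence detection; fitted for increase over DMSO negative control.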

[14] = biological target: Nuclear receptor subfamily 1 group I member 2 (Homo sapiens) (UniProt O75469); test: ATG_PXR_TRANS: Attagene TRANS-FACTORIAL HepG2 Assay for human Pregnane X Receptor (PXR) (AID 2283008; active means hit-call score of the fitted dose curve at least 0.9, where 1 is the maximum)
Method in brief: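 Transactivation by exogenous PXR–GAL4 fusion measured as reporter transcript induction after 24 h compound treatment of transfected human HepG2 cells. Read-out via RT-PCR and capillary electrophoresis of labelled fragments, fitted upward relative to DMSO.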

[15] = biological target: human RAR-related Orphan Receptor gamma (RORg), RORC (gene 6097) (UniProt P51449); test: ATG_RORg_TRANS: Attagene TRANS-FACTORIAL HepG2 Assay for human RAR-related Orphan Receptor gamma (RORg) (AID 2283011; active means hit-call score of the fitted dose curve at least 0.9, where 1 is the maximum)
Method in brief: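 HepG2 cells transiently transfected with GAL4-UAS reporter units and chimeric RORg-Gal4 construct; after 24 h chemical exposure, reporter mRNA measured by RT-PCR with fluorescent capillary electrophoresis, gain of signal fitted against DMSO.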

[16] = ATG_NF_kB_CIS: Attagene CIS-FACTORIAL HepG2 Assay for human Nuclear Factor Kappa B (NF-kB) (AID 2282991); conditions: HepG2 Attagene cis-factorial NF-kB reporter mRNA; actives raise or lower the signal
Method in brief: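 Multiplexed cis-reporter assay in transiently transfected HepG2. 24 h treatment; RNA isolated, RT-PCR, labelled fragments resolved by CE. DMSO baseline.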

[17] = biological target: human Retinoic Acid Receptor beta (RARb), RARB (gene 5915) (UniProt P10826); test: ATG_RARb_TRANS: Attagene TRANS-FACTORIAL HepG2 Assay for human Retinoic Acid Receptor beta (AID 2283004; active means hit-call score of the fitted dose curve at least 0.9, where 1 is the maximum)
Method in brief: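 HepG2 cells were transiently transfected with GAL4-UAS reporter units that report activity of exogenous chimeric NR-Gal4 proteins, then exposed to compound for 24 h. Reporter mRNA was quantified by RT-PCR with capillary electrophoresis fluorescence, as gain of signal over DMSO.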

[18] = biological target: human Peroxisome Proliferator-activated Receptor delta (PPARd), PPARD (gene 5467) (UniProt Q03181); test: ATG_PPARd_TRANS: Attagene TRANS-FACTORIAL HepG2 Assay for human Peroxisome Proliferator-activated Receptor delta (PPARd) (AID 2283002; active means hit-call score of the fitted dose curve at least 0.9, where 1 is the maximum)
Method in brief: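 Multiplexed trans-activation format: HepG2 liver cells expressing exogenous NR-Gal4 chimeras and GAL4-UAS reporters were exposed for 24 h. Reporter mRNA was detected by RT-PCR with capillary electrophoresis fluorescence; activity fitted as gain of signal relative to DMSO.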

[19] = biological target: human Retinoic Acid Receptor gamma (RARg), RARG (gene 5916) (UniProt P13631); test: ATG_RARg_TRANS: Attagene TRANS-FACTORIAL HepG2 Assay for human Retinoic Acid Receptor gamma (RARg) (AID 2283009; active means hit-call score of the fitted dose curve at least 0.9, where 1 is the maximum)
Method in brief: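 Readout: reporter transcript levels via RT-PCR, 6-FAM primer-extension labelling, HpaI digestion and capillary electrophoresis. Cells: HepG2 carrying transfected RARg-GAL4 chimera plus UAS reporter set. Dosing 24 h; DMSO negative control.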

[20] = biological target: Retinoic acid receptor RXR-alpha (Homo sapiens) (UniProt P19793); test: ATG_RXRa_TRANS: Attagene TRANS-FACTORIAL HepG2 Assay for human Retinoid X Receptor alpha (RXRa) (AID 2283012; active means hit-call score of the fitted dose curve at least 0.9, where 1 is the maximum)
Method in brief: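 Read-out: fluorescent reporter-transcript fragments quantified by capillary electrophoresis after RT-PCR. Transiently transfected HepG2 cells carrying GAL4-UAS reporters and NR-GAL4 chimeras were exposed to chemical for 24 h; activity scored as increase over DMSO.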

Measured: AC50

Sequence of human Retinoic Acid Receptor gamma (RARg), RARG (gene 5916) (P13631 whole entry, looked up, the tested form may be a part): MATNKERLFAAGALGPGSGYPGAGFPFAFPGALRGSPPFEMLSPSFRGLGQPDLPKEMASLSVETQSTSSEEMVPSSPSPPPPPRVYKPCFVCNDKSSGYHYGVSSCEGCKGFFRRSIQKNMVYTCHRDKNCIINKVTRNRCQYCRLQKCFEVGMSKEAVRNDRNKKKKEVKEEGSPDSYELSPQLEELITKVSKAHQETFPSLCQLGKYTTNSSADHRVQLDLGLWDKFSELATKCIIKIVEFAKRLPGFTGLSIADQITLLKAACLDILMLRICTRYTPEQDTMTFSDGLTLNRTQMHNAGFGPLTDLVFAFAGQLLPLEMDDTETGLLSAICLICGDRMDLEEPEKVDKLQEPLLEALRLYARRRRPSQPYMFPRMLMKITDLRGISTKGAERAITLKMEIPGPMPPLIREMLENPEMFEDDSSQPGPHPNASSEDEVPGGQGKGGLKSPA
Sequence of Nuclear receptor subfamily 1 group I member 2 (Homo sapiens) (O75469 whole entry, looked up, the tested form may be a part): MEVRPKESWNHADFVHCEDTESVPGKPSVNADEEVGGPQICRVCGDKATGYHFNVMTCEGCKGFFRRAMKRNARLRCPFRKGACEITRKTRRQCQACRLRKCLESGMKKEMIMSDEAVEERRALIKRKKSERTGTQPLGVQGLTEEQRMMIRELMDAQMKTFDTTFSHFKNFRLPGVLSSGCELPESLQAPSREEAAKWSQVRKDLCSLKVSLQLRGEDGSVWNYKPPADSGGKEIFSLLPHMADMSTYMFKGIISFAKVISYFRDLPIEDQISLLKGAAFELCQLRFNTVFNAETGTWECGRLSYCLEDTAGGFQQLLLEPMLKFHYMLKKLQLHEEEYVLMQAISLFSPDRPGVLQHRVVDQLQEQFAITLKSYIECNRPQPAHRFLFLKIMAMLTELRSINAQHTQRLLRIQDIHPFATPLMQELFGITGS
Sequence of human RAR-related Orphan Receptor gamma (RORg), RORC (gene 6097) (P51449 whole entry, looked up, the tested form may be a part): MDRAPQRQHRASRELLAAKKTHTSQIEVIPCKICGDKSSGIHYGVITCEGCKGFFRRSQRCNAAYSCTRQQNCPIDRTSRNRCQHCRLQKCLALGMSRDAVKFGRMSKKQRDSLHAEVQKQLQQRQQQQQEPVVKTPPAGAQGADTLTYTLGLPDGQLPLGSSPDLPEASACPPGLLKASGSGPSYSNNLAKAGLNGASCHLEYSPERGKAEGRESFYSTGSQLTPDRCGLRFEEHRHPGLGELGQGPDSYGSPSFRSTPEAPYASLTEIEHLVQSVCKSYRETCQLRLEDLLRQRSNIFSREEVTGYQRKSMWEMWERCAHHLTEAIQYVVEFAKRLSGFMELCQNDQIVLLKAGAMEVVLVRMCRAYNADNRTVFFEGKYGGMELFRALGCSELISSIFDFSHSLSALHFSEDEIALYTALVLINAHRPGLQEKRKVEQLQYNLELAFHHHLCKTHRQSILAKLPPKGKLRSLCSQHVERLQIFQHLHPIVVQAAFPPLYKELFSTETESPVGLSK
Sequence of Cellular tumor antigen p53 (Homo sapiens) (P04637 whole entry, looked up): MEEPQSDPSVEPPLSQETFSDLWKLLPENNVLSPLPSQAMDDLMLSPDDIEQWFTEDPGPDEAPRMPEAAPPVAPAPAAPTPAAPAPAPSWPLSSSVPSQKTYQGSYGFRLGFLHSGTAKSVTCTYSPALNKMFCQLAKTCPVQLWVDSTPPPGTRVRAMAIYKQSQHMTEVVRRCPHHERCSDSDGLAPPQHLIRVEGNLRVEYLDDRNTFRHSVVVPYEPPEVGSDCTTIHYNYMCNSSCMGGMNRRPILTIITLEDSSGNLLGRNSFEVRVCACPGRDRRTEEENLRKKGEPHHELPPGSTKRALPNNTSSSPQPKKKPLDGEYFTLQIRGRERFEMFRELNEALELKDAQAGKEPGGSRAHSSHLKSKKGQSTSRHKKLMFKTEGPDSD
Sequence of Peroxisome proliferator-activated receptor gamma (Homo sapiens) (P37231 whole entry, looked up): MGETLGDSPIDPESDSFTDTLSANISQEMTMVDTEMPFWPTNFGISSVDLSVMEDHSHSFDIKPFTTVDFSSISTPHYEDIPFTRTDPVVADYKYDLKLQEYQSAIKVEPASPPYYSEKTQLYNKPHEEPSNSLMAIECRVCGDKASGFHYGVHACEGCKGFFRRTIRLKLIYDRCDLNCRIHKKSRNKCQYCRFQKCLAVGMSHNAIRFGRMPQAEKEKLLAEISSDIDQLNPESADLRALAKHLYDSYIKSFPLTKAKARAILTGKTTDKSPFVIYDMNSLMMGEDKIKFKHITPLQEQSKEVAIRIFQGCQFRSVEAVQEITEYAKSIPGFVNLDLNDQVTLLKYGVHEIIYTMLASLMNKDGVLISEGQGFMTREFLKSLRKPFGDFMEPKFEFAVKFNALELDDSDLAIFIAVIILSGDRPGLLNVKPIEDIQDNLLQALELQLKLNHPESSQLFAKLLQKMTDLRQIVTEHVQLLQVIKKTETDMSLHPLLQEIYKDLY
Sequence of human Peroxisome Proliferator-activated Receptor alpha (PPARa), PPARA (gene 5465) (Q07869 whole entry, looked up, the tested form may be a part): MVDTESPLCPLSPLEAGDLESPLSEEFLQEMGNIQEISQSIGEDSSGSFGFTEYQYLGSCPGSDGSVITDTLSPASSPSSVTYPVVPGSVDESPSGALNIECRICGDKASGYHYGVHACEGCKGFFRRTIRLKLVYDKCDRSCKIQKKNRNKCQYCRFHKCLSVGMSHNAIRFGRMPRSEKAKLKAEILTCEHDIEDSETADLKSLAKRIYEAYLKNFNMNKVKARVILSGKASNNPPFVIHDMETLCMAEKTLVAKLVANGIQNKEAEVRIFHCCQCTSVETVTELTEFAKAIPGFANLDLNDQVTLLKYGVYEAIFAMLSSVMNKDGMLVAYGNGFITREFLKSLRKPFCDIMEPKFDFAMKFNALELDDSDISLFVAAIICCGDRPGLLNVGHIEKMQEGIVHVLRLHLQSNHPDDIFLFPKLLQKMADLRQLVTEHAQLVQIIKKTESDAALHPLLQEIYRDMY
Sequence of Myc proto-oncogene protein (Homo sapiens) (P01106 whole entry, looked up): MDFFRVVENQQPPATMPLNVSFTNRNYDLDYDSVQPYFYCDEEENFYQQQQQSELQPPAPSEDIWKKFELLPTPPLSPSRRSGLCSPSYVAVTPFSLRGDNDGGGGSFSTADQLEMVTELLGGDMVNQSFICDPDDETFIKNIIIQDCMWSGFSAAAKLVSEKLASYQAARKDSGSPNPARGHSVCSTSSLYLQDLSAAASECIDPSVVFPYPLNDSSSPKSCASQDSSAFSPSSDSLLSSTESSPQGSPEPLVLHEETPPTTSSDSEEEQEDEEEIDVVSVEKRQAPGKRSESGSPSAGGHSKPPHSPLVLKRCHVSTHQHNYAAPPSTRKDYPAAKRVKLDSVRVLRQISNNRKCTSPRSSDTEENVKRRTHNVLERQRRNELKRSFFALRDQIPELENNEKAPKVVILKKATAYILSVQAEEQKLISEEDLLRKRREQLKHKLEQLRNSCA
Sequence of human Retinoic Acid Receptor beta (RARb), RARB (gene 5915) (P10826 whole entry, looked up, the tested form may be a part): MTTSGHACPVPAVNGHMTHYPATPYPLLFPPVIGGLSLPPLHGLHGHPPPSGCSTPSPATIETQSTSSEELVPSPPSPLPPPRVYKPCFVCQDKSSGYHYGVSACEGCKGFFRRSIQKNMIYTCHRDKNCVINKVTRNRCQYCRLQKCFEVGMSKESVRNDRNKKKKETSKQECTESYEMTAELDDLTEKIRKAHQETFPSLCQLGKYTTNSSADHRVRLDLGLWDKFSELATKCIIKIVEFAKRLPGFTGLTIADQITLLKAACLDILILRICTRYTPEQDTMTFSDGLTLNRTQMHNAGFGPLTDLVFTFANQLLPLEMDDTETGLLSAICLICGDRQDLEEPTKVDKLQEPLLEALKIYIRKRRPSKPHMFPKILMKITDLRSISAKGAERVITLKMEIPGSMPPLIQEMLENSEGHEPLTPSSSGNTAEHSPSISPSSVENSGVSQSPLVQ
Sequence of human Peroxisome Proliferator-activated Receptor delta (PPARd), PPARD (gene 5467) (Q03181 whole entry, looked up, the tested form may be a part): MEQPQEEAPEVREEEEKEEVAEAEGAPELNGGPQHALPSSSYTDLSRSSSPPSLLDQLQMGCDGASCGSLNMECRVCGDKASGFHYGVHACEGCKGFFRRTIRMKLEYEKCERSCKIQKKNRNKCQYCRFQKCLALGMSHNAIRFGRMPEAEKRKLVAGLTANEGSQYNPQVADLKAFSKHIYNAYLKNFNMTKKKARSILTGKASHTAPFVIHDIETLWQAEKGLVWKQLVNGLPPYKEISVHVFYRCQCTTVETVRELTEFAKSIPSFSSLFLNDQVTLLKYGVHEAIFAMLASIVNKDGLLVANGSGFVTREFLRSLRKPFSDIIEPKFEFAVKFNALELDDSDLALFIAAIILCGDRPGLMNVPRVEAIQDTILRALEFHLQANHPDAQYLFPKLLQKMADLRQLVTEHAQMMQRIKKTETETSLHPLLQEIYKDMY
Sequence of Retinoic acid receptor RXR-alpha (Homo sapiens) (P19793 whole entry, looked up, the tested form may be a part): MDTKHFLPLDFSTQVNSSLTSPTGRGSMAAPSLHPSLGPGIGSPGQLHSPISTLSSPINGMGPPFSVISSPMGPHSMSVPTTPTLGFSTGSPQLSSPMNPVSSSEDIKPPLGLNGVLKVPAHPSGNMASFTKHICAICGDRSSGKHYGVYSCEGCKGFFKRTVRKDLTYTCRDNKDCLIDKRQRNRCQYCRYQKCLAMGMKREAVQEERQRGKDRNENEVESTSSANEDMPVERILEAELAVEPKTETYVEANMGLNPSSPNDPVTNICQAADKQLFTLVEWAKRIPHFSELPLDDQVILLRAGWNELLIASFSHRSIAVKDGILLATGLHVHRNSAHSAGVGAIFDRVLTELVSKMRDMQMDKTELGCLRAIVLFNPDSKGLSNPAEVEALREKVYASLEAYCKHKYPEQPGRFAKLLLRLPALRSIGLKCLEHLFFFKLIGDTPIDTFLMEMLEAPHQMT

CCCN(CCC)C(=O)SCC
inactive: [1] | [2] | [3] | [4] | [5] | [6] | [7] | [8] | [9] | [10] | [11] | [12] | [13] | [14] | [15]

CCSC(=O)N(CC(C)C)CC(C)C
inactive: [1] | [2] | [16] | [3] | [4] | [5] | [6] | [7] | [8] | [9] | [11] | [17] | [12] | [13] | [15]

C#CCOC(=O)[C@@H](C)Oc1ccc(Oc2ncc(Cl)cc2F)cc1
inactive: [1] | [2] | [3] | [4] | [5] | [6] | [7] | [8] | [9] | [10] | [18] | [11] | [12] | [13] | [19] | [15] | [20]

CCC(O)=C1C(=O)CC(C(=O)O)CC1=O (configuration not stated)
active: [3] 35.6 µM | [13] 22.3 µM
inactive: [1] | [2] | [16] | [4] | [5] | [6] | [7] | [8] | [9] | [11] | [17] | [12] | [19] | [15]

CC1(C)C(C=C(Cl)Cl)C1C(=O)OCc1cccc(Oc2ccccc2)c1 (configuration not stated)
inactive: [1] | [2] | [4] | [5] | [6] | [7] | [8] | [9] | [10] | [11] | [15]
active: [3] 6.5 µM | [12] 4.29 µM | [14] 20.2 µM

COc1c(Cl)ccc(Cl)c1C(=O)O
inactive: [1] | [2] | [3] | [4] | [6] | [7] | [8] | [9] | [10] | [18] | [11] | [17] | [12] | [13] | [14] | [19]

CSC(=O)c1cccc2nnsc12
inactive: [1] | [2] | [3] | [4] | [5] | [6] | [7] | [8] | [9] | [10] | [11] | [12] | [13] | [19]

Reference: PubChem BioAssay (EPA / NIEHS)
